Sampled rows, rich in hits. Any-hit rate of the full collection: about 3.2%.
CHT allo act – CHT positive allosteric modulators, primary screen, cell-based, membrane potential dye, choline EC20; High affinity choline transporter 1 (Homo sapiens), Q9GZV3; CHT-expressing cells; hits give high values; LV-AA mutant CHT in HEK293 cells; B-score at 10 µM; 310,000 tested, 0.49% active; AID 488977, 2010;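 active means initial fluorescence not abnormally high and integrated response B-score, plate-corrected, over 3 SD above library mean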
Rce1 inhib – yeast Rce1p protease inhibitors, primary screen, biochemical, fluorescence, cell-free homogeneous | CAAX prenyl protease 2 (Saccharomyces cerevisiae (strain ATCC 204508 / S288c)), Q03530 | yeast membranes, quenched prenylated peptide cleavage fluorescence | calls only | 290,000 tested, 0.27% active | AID 2563, 2010;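 active means fall in fluorescence gain of 50% or more versus controls, with final raw signal at or below 3038400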;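 further: plate controls were neutral control wells for no effect and wells lacking membranes for full effect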
Target sequence (Q03530 whole entry, looked up): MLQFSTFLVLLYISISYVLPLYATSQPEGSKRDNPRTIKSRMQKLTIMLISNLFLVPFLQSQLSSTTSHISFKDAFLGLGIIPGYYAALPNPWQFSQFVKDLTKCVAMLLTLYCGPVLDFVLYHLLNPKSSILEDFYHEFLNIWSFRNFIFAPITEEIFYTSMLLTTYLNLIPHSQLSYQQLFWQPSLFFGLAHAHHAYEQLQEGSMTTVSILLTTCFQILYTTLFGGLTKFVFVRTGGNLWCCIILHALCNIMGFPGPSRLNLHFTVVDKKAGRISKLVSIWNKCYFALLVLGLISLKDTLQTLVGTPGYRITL
ANO1 block – TMEM16A chloride channel inhibitors, primary screen, cell-based, HTS; HEK293 TMEM16A/YFP iodide influx fluorescence, ionomycin; 310,000 tested, 1.2% active; Anoctamin-1 (Mus musculus), Q8BHY3; normalized B-score (activity score, 25-100; higher = stronger inhibition) at 10 µM;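 active means ratio plate-corrected score three or more library SD toward inhibition, starting fluorescence score within five deviations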;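 further: score derived from kinetic fluorescence span divided by baseline fluorescence per well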
CHT inh – inhibitors of human choline transporter CHT; High affinity choline transporter 1 (Homo sapiens), Q9GZV3; CHT-expressing cells, membrane potential dye, choline response; hits give low values; B-score at 10 µM; 310,000 tested, 0.86% active;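 active means B-score over 3 SD under the library average, and starting fluorescence ratio not unusually high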;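 further: choline stimulus applied at its EC90 after an EC20 pre-addition; B-score computed on integrated fluorescence ratio after choline addition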
ANO1 activ – TMEM16A chloride channel activators or potentiators, primary screen, cell-based, HTS. B-score at 10 µM. Anoctamin-1 (Mus musculus), Q8BHY3. HEK293 TMEM16A/YFP-H148Q/I152L, iodide quench fluorescence; hits give low values. AID 623877, 2012. 340,000 tested, 0.3% active;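 active means fluorescence-ratio B-score plate-corrected deviation score at least 3 library SD below zero, with starting fluorescence score within 5 deviations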;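 further: channel opened by trigger with iodide after compound preincubation; score built on the fluorescence ratio of max minus min over baseline; more negative score means more quench and so TMEM16A activation or potentiation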
Kir21 block – inhibitors of mouse Kir2.1 inward-rectifier potassium channel | Inward rectifier potassium channel 2 (Mus musculus), P35561 | HEK293-Kir2.1, FluxOR thallium flux fluorescence; hits give low values | B-score at 10 µM | 310,000 tested, 0.85% active;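 active means fluorescence ratio B-score at or below minus 3 SD of library scores, with starting-brightness B-score within 2 SD, cut at about -4.2 in these data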;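 further: channel flux triggered by added potassium and thallium sulfate stimulus; B-score of peak minus minimum fluorescence over baseline after thallium stimulus; more negative B-score means stronger Kir2.1 block with less thallium influx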
CHT activ conf – CHT activators, confirmation, cell-based, membrane potential dye, duplicate. shares compounds with CHT allo act. CHT-expressing cells, membrane potential dye fluorescence (FDSS); % of choline EC20–EC90 response window; HEK293 expressing CHT LV-AA mutant; choline added at its EC20. activation, % at 10 µM. 2,500 tested, 91% active;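 active means primary screen active, with duplicate mean activation above negative control mean plus 3 SD, cut at about 11% in these data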
HEK293 MP dye – membrane potential response in parental HEK293 cells, counter-screen for CHT activator project, cell-based, membrane potential dye. membrane potential dye fluorescence (FDSS); measured after EC20 choline addition. shares compounds with CHT allo act. ratio readout change at 10 µM, hits read low. 2,500 tested, 62% active;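 active means duplicate-averaged ratio beyond 3 SD from buffer wells, up or down, though filed actives are nearly all decreases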
Numbers without * were called inactive; i = inactive; / = not tested or not shown; + = active, no number.

SMILES	CHT allo act	Rce1 inhib	ANO1 block	CHT inh	ANO1 activ	Kir21 block	CHT activ conf	HEK293 MP dye
CCCCCCCCCCOC(=O)Cn1c(COc2ccccc2C)[n+](C)c2ccccc21	14*	+	100*	i	-4.7*	-8.9*	5	-46*
Clc1cccc(C[n+]2cc(-c3ccccc3)n3c2CCC3)c1	8.8*	i	i	i	i	-0.19	67*	-43*
O=C(COc1cccc2cccnc12)N/N=C1\SCC(=O)N1Cc1ccco1	7.2*	i	i	i	i	2.7	66*	-55*
Cc1ccccc1OCC(=O)NC1CCCCCCC1	i	i	i	i	i	0.27	/	/
COc1cc(Nc2c3c(nc4ccccc24)CCC3)cc(OC)c1OC	i	i	i	i	i	1.9	36*	-36*
CCN(CC)CCNc1cc(C)c(C#N)c2nc3ccccc3n12	i	i	i	i	i	0.72	42*	-81*
OCCCN1CCN(CCOc2ccccc2-c2ccccc2)CC1	i	i	i	i	i	-1.5	/	/
COc1ccc2nc(C)cc(N3CCC(C(N)=O)CC3)c2c1	7.2*	i	i	i	i	-1.6	61*	-76*
Cc1noc(C)c1C(=O)OC(C)C(=O)NC(C)c1ccc(Cl)cc1Cl (configuration not stated)	/	/	/	/	i	/	/	/
Nc1cc2nc3ccccc3oc-2cc1=O	6.8*	/	i	i	i	/	13*	-38*
O=S(=O)(NC1CCCCC1)c1ccc(N2CCOCC2)nc1	i	i	i	i	i	-0.54	/	/
Cc1ccc(-n2c(=O)c3ccccc3n(CC(=O)C(C)(C)C)c2=O)cc1	i	i	i	i	i	-0.35	/	/
CC(Oc1ccc(Br)cc1)C(=O)Nc1ccncc1 (configuration not stated)	i	i	i	i	i	-0.92	/	/
Cc1ccc(SC(CC(=O)c2ccc(F)cc2)C(=O)O)cc1 (configuration not stated)	i	i	i	i	i	0.05	/	/
Cn1c(N=Nc2ccccc2)nc2ccccc21	6.4*	i	i	i	i	0.21	29*	-53*
COc1cc2c(cc1OC)-c1cc3ccc(OC)c(OC)c3c[n+]1CC2	i	/	i	i	i	/	36*	-24*
CCOC(=O)c1c(C)[n+](-c2ccc(C)cc2)c(CC)c2cc(OC)c(OC)cc12	i	i	i	i	i	-0.35	49*	-35*
O=C(NNC(=O)C1CCN(C(=O)Nc2ccccc2)CC1)c1ccc([N+](=O)[O-])cc1	/	/	/	/	i	/	/	/
CSc1cccc(NC(=O)C2C3C=CC4(O3)C2C(=O)N(CCCN2CCOCC2)C4C(=O)NC2CCCCC2)c1 (configuration not stated)	i	/	i	i	i	-0.6	/	/
COc1cccc(CN(C)C(=O)CSCC(=O)Nc2cccc(C)c2)c1OC	/	/	/	/	i	/	/	/
CC(C)[C@H]1COC(NC2=N[C@@H](C(C)C)CO2)=N1	i	i	i	i	i	-0.56	/	/
CC(C)CC(C)N1CCC(n2nccc2NC(=O)CCc2ccccc2)CC1 (configuration not stated)	i	i	i	i	i	-2.3	32*	i
COc1ccc([N+](=O)[O-])cc1C(=O)NC1CCN(Cc2ccccc2)CC1	6.9*	i	i	i	i	-0.77	46*	-43*
Cc1cc(OCC(=O)NC(Cc2ccc(Cl)cc2)C(=O)O)c2c(C)c(C)c(=O)oc2c1 (configuration not stated)	i	i	i	i	i	1.2	/	/
Cc1c(C(O)CN2CCN(Cc3ccc4c(c3)OCO4)CC2)c2ccccc2n1C (configuration not stated)	6.8*	i	i	i	i	0.45	31*	-27*
SMILES	CHT allo act	Rce1 inhib	ANO1 block	CHT inh	ANO1 activ	Kir21 block	CHT activ conf	HEK293 MP dye
CCCc1cc(NCCCN2CCOCC2)n2c(nc3ccccc32)c1C#N	i	i	i	i	i	1.1	/	/
O=[N+]([O-])c1ccc(N/N=C/C=C/c2ccco2)cc1	8.1*	i	i	i	i	0.48	12*	i
O=C1C2CC=C(Cl)CC2C(=O)N1CCC[n+]1cccc2ccccc21 (configuration not stated)	i	i	i	i	i	0.69	50*	-25*
CC1(C)Cc2c(sc3nc4n(c(=N)c23)CCC4)CO1	8.5*	i	i	i	i	0.19	50*	-63*
COc1ccc(S(=O)(=O)N2CCOC2CNC(=O)C(=O)NCCCN2CCOCC2)cc1OC (configuration not stated)	i	i	i	i	i	-0.79	/	/
CCc1nn(CC(=O)NCCCN2CCOCC2)c(=O)c2cc3cc(F)ccc3n12	i	i	i	i	i	0.3	/	/
OC1CCCN(CC(O)c2ccccc2)C1 (configuration not stated)	i	i	i	i	i	-2.6	/	/
Cc1cc(OCC(=O)NCCCn2ccnc2)c2c(C)c(C)c(=O)oc2c1	i	i	i	i	i	-1.4	41*	-64*
O=C(COC(=O)c1cc(Cl)ccc1Cl)Nc1ccc2[nH]c(=O)[nH]c2c1	i	i	i	i	i	1.5	/	/
CC(C)C(CCNCc1ccccn1)c1ccc(Cl)cc1 (configuration not stated)	6.7*	i	i	i	i	-4.4*	17*	i
Cc1ccccc1NC(=O)COc1coc(CN2CCN(Cc3ccccc3)CC2)cc1=O	i	i	i	i	i	-0.01	/	/
COCCNc1nc(-c2ccccc2)nc2ccccc12	i	i	i	i	i	0.74	31*	-36*

Compound activity as filed in PubChem BioAssay.
